In PubChem BioAssay (NCI) one finds growth data, which are given here for eleven compounds.

The panel holds about 83,000 compounds, 20% with a hit somewhere; the sample as a whole holds those more often.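 Values shown are percent growth following 48 h exposure of cells in 96-well plates to a single concentration of compound; below 10 was considered active.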 Values without a mark were called inactive. Activity calls are given as the source filed them.

Among the test systems are SR leukemia; RPMI-8226 leukemia; OVCAR-8 ovarian; OVCAR-5 ovarian; OVCAR-4 ovarian; SK-OV-3 ovarian; IGROV1 ovarian; OVCAR-3 ovarian; HS 578T breast; NCI/ADR-RES ovarian.
Common to all, as to test: NCI-60 one-dose screen, 48 h (100 = growth as untreated, 0 = no growth, -100 = all killed)
Common to all, as to settings: 10 µM unless noted

In the case of `O=[N+]([O-])c1ccc(O)cc1Br`, the growth with SR leukemia is 99.1%; in the test with RPMI-8226 leukemia it was 91.4%; with OVCAR-8 ovarian, 100%; with OVCAR-5 ovarian, 94%; in the test with OVCAR-4 ovarian, 89.3%; in the test on SK-OV-3 ovarian, 101%. The growth in the test on IGROV1 ovarian was 101%; in the test on OVCAR-3 ovarian, 106%; in the test on HS 578T breast, 98.4%; in the test on NCI/ADR-RES ovarian it was 98.9%.
Consider `NS(=O)(=O)c1ccccc1NC(=O)Nc1nc2ccccc2s1`, for which the growth in the test on SR leukemia is 94.4%; in the test with RPMI-8226 leukemia, 102%; with OVCAR-8 ovarian, 100%; in the test with OVCAR-5 ovarian, 101%; in the test on OVCAR-4 ovarian, 93.3%; with SK-OV-3 ovarian, 97.3%. For the same compound, the growth with IGROV1 ovarian was 89.1%; in the test with OVCAR-3 ovarian, 108%; in the test on HS 578T breast, 100%; in the test with NCI/ADR-RES ovarian, 99.7%.
In the case of `Cn1cc(C(=O)c2nc(-c3c[nH]c4ccccc34)no2)c2cc(F)ccc21`, the growth with SR leukemia was 11.2%; in the test with RPMI-8226 leukemia it was 37.5%; in the test with OVCAR-8 ovarian, 49.3%; in the test on OVCAR-5 ovarian, 68.3%; in the test on OVCAR-4 ovarian, 69.8%; in the test on SK-OV-3 ovarian, 43.3%. Further, the growth is 32.5% in the test on IGROV1 ovarian, 0.717% (active) in the test on OVCAR-3 ovarian, 44.8% in the test on HS 578T breast and 36.5% in the test with NCI/ADR-RES ovarian.
For the compound `COc1ccc2[nH]c(C(=O)N3CCN(C(=O)OCc4ccc5c(Cl)cc(Cl)c(O)c5n4)CC3)cc2c1`, the growth in the test on SR leukemia is 2.29% (active); in the test on RPMI-8226 leukemia, -27.9% (active); with OVCAR-8 ovarian, -64.1% (active); with OVCAR-5 ovarian, -88.7% (active); in the test with OVCAR-4 ovarian, -69.5% (active); in the test on SK-OV-3 ovarian it was 44.7%. The growth with IGROV1 ovarian is -96.4% (active); with OVCAR-3 ovarian, -97.3% (active); in the test on HS 578T breast, -15.1% (active); in the test with NCI/ADR-RES ovarian, -2.44% (active).
As to `CCN(CC)CCn1c2ccc(O)cc2c2sc3cc(O)ccc3c(=O)c21`, the growth in the test on SR leukemia was 5.78% (active); with RPMI-8226 leukemia it was 28.3%; in the test with OVCAR-8 ovarian, 31.4%; in the test on OVCAR-5 ovarian, 54%; with OVCAR-4 ovarian it was 46.6%; with SK-OV-3 ovarian, 48.7%. Further, the growth was 15.4% in the test on IGROV1 ovarian, 41% with OVCAR-3 ovarian, 64.5% in the test with HS 578T breast and 61.1% with NCI/ADR-RES ovarian.
`CN1C(=O)/C(=C\c2nc([P+](c3ccccc3)(c3ccccc3)c3ccccc3)c(N3CCOCC3)o2)SC1=S`: the growth is 13.3% in the test with SR leukemia; -21.1% (active) in the test with RPMI-8226 leukemia; 96.4% in the test on OVCAR-8 ovarian; 96.7% in the test with OVCAR-5 ovarian; 90.5% in the test with OVCAR-4 ovarian; 108% in the test with SK-OV-3 ovarian. For the same compound, the growth is 5.71% (active) with IGROV1 ovarian, 100% with OVCAR-3 ovarian, 90.4% with HS 578T breast and 90.5% in the test on NCI/ADR-RES ovarian.
Take `O=C1c2ccccc2-c2c1c1c(=O)[nH]c3ccccc3c1n2Cc1ccccc1`: the growth was 55.4% with SR leukemia; 80.3% in the test with RPMI-8226 leukemia; 63.2% in the test with OVCAR-8 ovarian; 56.5% in the test on OVCAR-5 ovarian; 35% in the test with OVCAR-4 ovarian; 76.3% with SK-OV-3 ovarian. Further, the growth in the test with IGROV1 ovarian was 71.5%; in the test on OVCAR-3 ovarian, 77.2%; with HS 578T breast it was -15% (active); in the test with NCI/ADR-RES ovarian it was 67.9%.
For the compound `COc1cc(NS(=O)(=O)c2ccc(-c3cnc(C4CC4)o3)cc2)ccc1F`, the growth was 19.6% in the test with SR leukemia; 20.2% in the test on RPMI-8226 leukemia; 28.6% in the test with OVCAR-8 ovarian; 36.7% in the test with OVCAR-5 ovarian; 38.6% in the test on OVCAR-4 ovarian; 47.4% in the test with SK-OV-3 ovarian. Further, the growth is 24.6% with IGROV1 ovarian, -15.4% (active) with OVCAR-3 ovarian, 8.89% (active) in the test with HS 578T breast and 15.3% in the test with NCI/ADR-RES ovarian.
For the compound `COc1cc2c(c(OC)c1OC)CCC(c1cccc(NC(=O)c3ccc(Br)cc3)c1)O2` (stereo not given), the growth is 35% with SR leukemia; 56.8% in the test with RPMI-8226 leukemia; 85.3% with OVCAR-8 ovarian; 93.3% with OVCAR-5 ovarian; 67.4% in the test with OVCAR-4 ovarian; 75% in the test with SK-OV-3 ovarian. The growth with IGROV1 ovarian is 71%; in the test with OVCAR-3 ovarian, 90.8%; in the test with HS 578T breast, 90.4%; with NCI/ADR-RES ovarian, 84.1%.
As for `O=C(CN1C(=O)S/C(=C\C(Cl)=C\c2ccccc2)C1=O)NCCc1ccc(O)cc1`, the growth is 1.71% (active) in the test with SR leukemia; 0.0656% (active) in the test on RPMI-8226 leukemia; 14% in the test with OVCAR-8 ovarian; 77.7% with OVCAR-5 ovarian; 56.4% in the test with OVCAR-4 ovarian; 90.1% with SK-OV-3 ovarian. Further, the growth in the test on IGROV1 ovarian is -12.9% (active); in the test with OVCAR-3 ovarian, -14.4% (active); in the test on HS 578T breast, 36.3%; with NCI/ADR-RES ovarian it was 19.6%.
Consider `O=C(C[C@]1(O)C(=O)Nc2ccccc21)c1cccc(C(F)(F)F)c1`, for which the growth with SR leukemia was 96.7%; in the test with RPMI-8226 leukemia, 88.7%; with OVCAR-8 ovarian it was 95.1%; with OVCAR-5 ovarian it was 81.4%; in the test on OVCAR-4 ovarian it was 91.3%; in the test on SK-OV-3 ovarian, 75.8%. Besides, the growth is 67.6% in the test on IGROV1 ovarian, 77.9% with OVCAR-3 ovarian, 90.3% with HS 578T breast and 94.7% in the test on NCI/ADR-RES ovarian.
